Source: PubChem BioAssay (EPA / NIEHS)
Active and inactive are the calls of the source. Rule for the calls: active = hit-call score of the fitted dose curve at least 0.9, where 1 is the maximum; inactive = score below 0.9.

How the values were obtained:
[1] = read-out: TIMP metallopeptidase inhibitor 2 (TIMP2), TIMP2 (gene 7077); test: BSK_KF3CT_TIMP2: BioMAP Diversity Plus: KF3CT Assay for TIMP metallopeptidase inhibitor 2 (TIMP2) Biomarker Activity (AID 2283071); conditions: primary human keratinocytes with fibroblasts; actives raise or lower the signal
Method in brief: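 Keratinocyte–fibroblast co-culture, 24 h exposure; TIMP-2 ELISA, DMSO-normalised bidirectional fit. Parallel SRB (0.1%, TCA-fixed, 560 nm) total-protein staining gauges cytotoxicity.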

[2] = read-out: Transforming growth factor beta 1 (TGFb1), TGFB1 (gene 7040); test: BSK_KF3CT_TGFb1: BioMAP Diversity Plus: KF3CT Assay for Transforming growth factor beta 1 (TGFb1) Biomarker Activity (AID 2283072); conditions: primary human keratinocytes with fibroblasts; actives raise or lower the signal
Method in brief: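 Signal changes in either direction, relative to DMSO, define activity here. TGF-b1 is read by ELISA from a human keratinocyte-fibroblast co-culture 24 h post-dose.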

[3] = read-out: Matrix Metallopeptidase 9 (MMP9), MMP9 (gene 4318); test: BSK_KF3CT_MMP9: BioMAP Diversity Plus: KF3CT Assay for Matrix Metallopeptidase 9 (MMP9) Biomarker Activity (AID 2283074); conditions: primary human keratinocytes with fibroblasts; actives raise or lower the signal;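 for AC50: MMP9 protein level quantified by ELISA in the co-culture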
Method in brief: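 Keratinocyte plus foreskin fibroblast human primary skin co-culture was dosed with chemical and MMP-9 was quantified by ELISA 24 h later. Bidirectional curve fitting used DMSO as negative control and activity baseline.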

CD40, CD40 (gene 958) [4] = test: BSK_LPS_CD40: BioMAP Diversity Plus: LPS Assay for CD40 Biomarker Activity (AID 2283076); conditions: primary human HUVEC with PBMC; actives raise or lower the signal
Method in brief: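 CD40 signal, measured by ELISA, is fitted in both directions relative to DMSO vehicle. The system is an LPS-driven human vascular primary co-culture of endothelial cells and PBMC, sampled 24 h after compound addition.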

[5] = read-out: Interleukin-8 (IL8), CXCL8 (gene 3576); test: BSK_LPS_IL8: BioMAP Diversity Plus: LPS Assay for Interleukin-8 (IL8) Biomarker Activity (AID 2283078); conditions: primary human HUVEC with PBMC; actives raise or lower the signal
Method in brief: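 Endothelial cells and PBMC from human donors are co-cultured, treated with chemicals and LPS, then assayed for IL-8 by ELISA after 24 h. Parallel SRB staining (0.1% SRB after 10% TCA fixation, 560 nm) flags cytotoxicity.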

[6] = BSK_LPS_SRB: Viability Assessment in the BioMAP Diversity Plus: LPS Assay (AID 2283079); conditions: primary human HUVEC with PBMC;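 note: total protein by sulforhodamine B absorbance as a cytotoxicity measure; measured one day after compound addition; fitted in both directions against DMSO so loss or gain of signal counts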
Method in brief: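 Overt cytotoxicity was gauged by sulforhodamine B total-protein staining in a primary human vascular endothelial and mononuclear cell co-culture 24 h post-dosing. Activity was fitted in both directions relative to DMSO.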

[7] = read-out: Interleukin-1 alpha (IL1a), IL1A (gene 3552); test: BSK_LPS_IL1a: BioMAP Diversity Plus: LPS Assay for Interleukin-1 alpha (IL1a) Biomarker Activity (AID 2283080); conditions: primary human HUVEC with PBMC; actives raise or lower the signal
Method in brief: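 Measured: IL-1 alpha via ELISA at 24 h in LPS-activated human umbilical vein endothelium–PBMC co-culture. Baseline: DMSO, bidirectional fitting.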

[8] = read-out: Monocyte Chemoattractant Protein-1 (MCP1), CCL2 (gene 6347); test: BSK_LPS_MCP1: BioMAP Diversity Plus: LPS Assay for Monocyte Chemoattractant Protein-1 (MCP1) Biomarker Activity (AID 2283081); conditions: primary human HUVEC with PBMC; actives raise or lower the signal;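 for AC50: secreted MCP-1 protein quantified by ELISA in culture supernatant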
Method in brief: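 LPS-stimulated HUVEC/PBMC co-culture; chemical, 24 h; MCP-1 by ELISA; bidirectional fit vs DMSO; cytotoxicity via SRB (0.1% stain, 10% TCA fix, 560 nm) in parallel wells.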

[9] = BSK_LPS_PGE2: BioMAP Diversity Plus: LPS Assay for Prostaglandin E2 (PGE2) Biomarker Activity (AID 2283082); conditions: primary human HUVEC with PBMC; actives raise or lower the signal;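 for AC50: secreted prostaglandin E2 measured by ELISA in LPS-stimulated co-culture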
Method in brief: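 Endpoint derived from bidirectional curve fitting versus DMSO of ELISA-measured PGE2 in LPS-stimulated human primary vascular co-culture (HUVEC with PBMC) harvested at 24 h.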

[10] = read-out: Macrophage colony-stimulating factor (MCSF), CSF1 (gene 1435); test: BSK_LPS_MCSF: BioMAP Diversity Plus: LPS Assay for Macrophage colony-stimulating factor (MCSF) Biomarker Activity (AID 2283083); conditions: primary human HUVEC with PBMC; actives raise or lower the signal
Method in brief: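 Compound is added to a human vascular primary co-culture of umbilical vein endothelium and blood mononuclear cells. After 24 h, M-CSF is quantified by ELISA. Signal changes are fitted in both directions against DMSO.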

[11] = read-out: Tissue Factor, F3 (gene 2152); test: BSK_LPS_TissueFactor: BioMAP Diversity Plus: LPS Assay for Tissue Factor Biomarker Activity (AID 2283084); conditions: primary human HUVEC with PBMC; actives raise or lower the signal
Method in brief: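 In this co-culture system of umbilical vein endothelium with PBMC, stimulated with LPS, cell-surface CD142 is detected by ELISA at 24 h. Endpoint values derive from bidirectional fitting, DMSO serving as baseline.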

[12] = read-out: Tumor necrosis factor (Homo sapiens) (UniProt P01375); test: BSK_LPS_TNFa: BioMAP Diversity Plus: LPS Assay for Tumour Necrosis Factor alpha (TNFa) Biomarker Activity (AID 2283085); conditions: primary human HUVEC with PBMC; actives raise or lower the signal;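 for AC50: TNFa protein level quantified by ELISA in the co-culture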
Method in brief: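 Primary human vascular co-culture of HUVEC and PBMC; TNFa ELISA 24 h after treatment, analysed as increase or decrease relative to DMSO control.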

[13] = read-out: Vascular cell adhesion molecule 1 (VCAM1), VCAM1 (gene 7412); test: BSK_LPS_VCAM1: BioMAP Diversity Plus: LPS Assay for Vascular cell adhesion molecule 1 (VCAM1) Biomarker Activity (AID 2283086); conditions: primary human HUVEC with PBMC; actives raise or lower the signal
Method in brief: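 Primary human vascular co-culture (umbilical vein endothelium plus PBMC) stimulated with LPS received chemical; 24 h later VCAM-1 was read by ELISA. Overt cytotoxicity was assessed by sulforhodamine B staining of parallel cultures at the same time point.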

CD38, CD38 (gene 952) = test: BSK_SAg_CD38: BioMAP Diversity Plus: SAg Assay for CD38 Biomarker Activity (AID 2283087); conditions: primary human HUVEC with PBMC; actives raise or lower the signal
Method in brief: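 Fluorescence ELISA of cell-surface CD38 served as the read-out, with either increase or decrease fitted against DMSO controls. Cells were a human umbilical vein endothelium plus PBMC co-culture under SEB/TSST-1 stimulation, measured 24 h after dosing.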

CD40, CD40 (gene 958) [14] = test: BSK_SAg_CD40: BioMAP Diversity Plus: SAg Assay for CD40 Biomarker Activity (AID 2283088); conditions: primary human HUVEC with PBMC; actives raise or lower the signal
Method in brief: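 Fluorescence ELISA read-out of CD40 from umbilical vein endothelium plus peripheral blood mononuclear cells, sampled 24 h after dosing. Values come from bidirectional curve fitting with DMSO as baseline.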

CD69, CD69 (gene 969) = test: BSK_SAg_CD69: BioMAP Diversity Plus: SAg Assay for CD69 Biomarker Activity (AID 2283089); conditions: primary human HUVEC with PBMC; actives raise or lower the signal;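 for AC50: cell surface CD69 protein quantified by ELISA with fluorescence detection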
Method in brief: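 Primary human vascular co-culture (umbilical vein endothelium with peripheral blood mononuclear cells) exposed to test chemical for 24 h. CD69 levels quantified by fluorescence ELISA; DMSO served as negative control for bidirectional fitting.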

[15] = read-out: C-C motif chemokine 2 (Homo sapiens) (UniProt P13500); test: BSK_KF3CT_MCP1: BioMAP Diversity Plus: KF3CT Assay for Monocyte Chemoattractant Protein 1 (MCP1/CCL2) Biomarker Activity (AID 2283073); conditions: primary human keratinocytes with fibroblasts; actives raise or lower the signal
Method in brief: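 Keratinocytes and foreskin fibroblasts were co-cultured, dosed with chemical, and sampled 24 h later. MCP-1 was quantified by ELISA, and the endpoint was analyzed with bidirectional fitting using DMSO as negative control.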

[16] = read-out: E-selectin (Homo sapiens) (UniProt P16581); test: BSK_LPS_Eselectin: BioMAP Diversity Plus: LPS Assay for Eselectin Biomarker Activity (AID 2283077); conditions: primary human HUVEC with PBMC; actives raise or lower the signal
Method in brief: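 Signal of E-selectin, detected by ELISA, served as the endpoint; cells were umbilical vein endothelium with PBMC, read 24 h after treatment. DMSO defined baseline, and both increases and decreases were fitted.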

[17] = read-out: urokinase plasminogen activator (uPA), PLAU (gene 5328); test: BSK_KF3CT_uPA: BioMAP Diversity Plus: KF3CT Assay for urokinase plasminogen activator (uPA) Biomarker Activity (AID 2283075); conditions: primary human keratinocytes with fibroblasts; actives raise or lower the signal
Method in brief: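 Human keratinocyte plus foreskin fibroblast primary co-culture exposed to chemical for 24 h. uPA levels were quantified by ELISA, and activity was fitted bidirectionally against a DMSO negative-control baseline.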

Measured: AC50

E-selectin (Homo sapiens), sequence (P16581 whole entry, looked up): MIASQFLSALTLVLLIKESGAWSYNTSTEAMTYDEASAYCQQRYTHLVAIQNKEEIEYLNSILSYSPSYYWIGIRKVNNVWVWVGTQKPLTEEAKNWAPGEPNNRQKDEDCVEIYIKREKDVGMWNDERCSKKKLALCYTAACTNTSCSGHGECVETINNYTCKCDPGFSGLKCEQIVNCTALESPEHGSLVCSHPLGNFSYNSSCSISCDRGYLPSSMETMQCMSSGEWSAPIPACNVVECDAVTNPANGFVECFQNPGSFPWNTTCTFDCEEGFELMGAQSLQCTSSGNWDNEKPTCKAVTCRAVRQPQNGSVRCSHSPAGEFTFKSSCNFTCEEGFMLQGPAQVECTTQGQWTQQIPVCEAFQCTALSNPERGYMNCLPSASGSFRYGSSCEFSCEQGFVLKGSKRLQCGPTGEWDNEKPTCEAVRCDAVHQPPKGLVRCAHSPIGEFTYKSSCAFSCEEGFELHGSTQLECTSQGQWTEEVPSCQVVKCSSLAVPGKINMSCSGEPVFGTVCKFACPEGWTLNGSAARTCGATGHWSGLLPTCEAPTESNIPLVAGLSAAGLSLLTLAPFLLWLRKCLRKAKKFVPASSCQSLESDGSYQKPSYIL
Tumor necrosis factor (Homo sapiens), sequence (P01375 whole entry, looked up): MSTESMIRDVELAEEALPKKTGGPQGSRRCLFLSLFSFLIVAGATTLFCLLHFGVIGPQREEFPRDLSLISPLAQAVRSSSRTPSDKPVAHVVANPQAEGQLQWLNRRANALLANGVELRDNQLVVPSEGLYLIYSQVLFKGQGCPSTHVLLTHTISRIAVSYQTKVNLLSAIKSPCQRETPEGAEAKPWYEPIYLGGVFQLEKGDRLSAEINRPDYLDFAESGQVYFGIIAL

Clc1ccc(C(c2ccccc2Cl)C(Cl)(Cl)Cl)cc1 (stereo not drawn)
active: [1] 19 µM | [2] 19.1 µM | [3] 8.05 µM | CD40, CD40 (gene 958) [4] 19.4 µM | [5] 21.9 µM | [6] 19.2 µM | [7] 20.8 µM | [8] 21.6 µM | [9] 4.54 µM | [10] 18.3 µM | [11] 23.4 µM | [12] 23.8 µM | [13] 19.2 µM | CD38, CD38 (gene 952) 20.1 µM | CD40, CD40 (gene 958) [14] 14.1 µM | CD69, CD69 (gene 969) 23.2 µM

C[C@]12CCC(=O)C=C1CC[C@@H]1[C@@H]2CC[C@]2(C)C(=O)CC[C@@H]12
inactive: [1] | [2] | [15] | [3] | CD40, CD40 (gene 958) [4] | [16] | [6] | [7] | [8] | [9] | [10] | [11] | [12] | [13] | CD38, CD38 (gene 952) | CD40, CD40 (gene 958) [14] | CD69, CD69 (gene 969)

Cc1cccc([N+](=O)[O-])c1
inactive: [1] | [2] | [3] | [17] | [16] | [6] | [7] | [8] | [9] | [10] | [11] | [12] | [13] | CD38, CD38 (gene 952) | CD40, CD40 (gene 958) [14] | CD69, CD69 (gene 969)

CN(C)c1nc(=O)n(C2CCCCC2)c(=O)n1C
inactive: [1] | [2] | [15] | [3] | [16] | [6] | [7] | [8] | [9] | [10] | [11] | [12] | [13] | CD38, CD38 (gene 952) | CD40, CD40 (gene 958) [14] | CD69, CD69 (gene 969)

Clc1ccc(C(Cl)(Cl)Cl)cc1
inactive: [1] | [2] | [15] | [3] | CD40, CD40 (gene 958) [4] | [16] | [6] | [7] | [8] | [9] | [10] | [11] | [12] | [13] | CD38, CD38 (gene 952) | CD40, CD40 (gene 958) [14] | CD69, CD69 (gene 969)

Cc1ccccc1[N+](=O)[O-]
inactive: [1] | [2] | [3] | CD40, CD40 (gene 958) [4] | [16] | [6] | [7] | [8] | [9] | [10] | [11] | [12] | [13] | CD38, CD38 (gene 952) | CD40, CD40 (gene 958) [14] | CD69, CD69 (gene 969)

c1cc2ccc3cccc4ccc(c1)c2c34
inactive: [1] | [2] | [3] | CD40, CD40 (gene 958) [4] | [16] | [6] | [7] | [8] | [9] | [10] | [11] | [12] | [13]
active: CD38, CD38 (gene 952) 11.5 µM | CD69, CD69 (gene 969) 4.13 µM

CCSC(=O)N(CC)C1CCCCC1
inactive: [1] | [2] | [15] | [3] | [16] | [5] | [6] | [7] | [8] | [9] | [10] | [11] | [12] | [13] | CD38, CD38 (gene 952) | CD40, CD40 (gene 958) [14] | CD69, CD69 (gene 969)

CCOP(=S)(OCC)SCSC(C)(C)C
active: [12] 35.2 µM
inactive: [1] | [2] | [3] | [16] | [5] | [6] | [7] | [8] | [9] | [10] | [11] | [13] | CD38, CD38 (gene 952) | CD40, CD40 (gene 958) [14] | CD69, CD69 (gene 969)

CCOC(=O)C(O)(c1ccc(Cl)cc1)c1ccc(Cl)cc1
inactive: [1] | [2] | [3] | [9]
active: [16] 31.5 µM | [6] 34.2 µM | [7] 30.3 µM | [8] 39.1 µM | [10] 28.2 µM | [11] 34 µM | [12] 39.3 µM | [13] 34 µM | CD38, CD38 (gene 952) 29.4 µM | CD40, CD40 (gene 958) [14] 30.4 µM | CD69, CD69 (gene 969) 36 µM

N#Cc1ccc(N(CC(N)=O)CC(F)(F)F)cc1C(F)(F)F
inactive: [1] | [2] | [3] | [17] | [16] | [5] | [6] | [7] | [8] | [9] | [10] | [11] | [12] | [13] | CD38, CD38 (gene 952) | CD40, CD40 (gene 958) [14] | CD69, CD69 (gene 969)
